Tb PYK inh = blocks Trypanosoma brucei pyruvate kinase | AID 624173 | hit rate 0.12% among 410,000 | Q57TT1 | TbPYK enzyme, Kinase-Glo Plus ATP luminescence, 45 min | Potency, µM (highest dose often 76.8 µM), without a hit: top-dose activity, negative = inhibition, usual class: inhibitors; note: potency is the fitted concentration of half-maximal effect; % is set by controls: 0 for no effect and ±100 for the full control effect; nearly all actives have a fitted effect of over 50% in size
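Screened from lowest to highest concentration, compounds were pinned into TbPYK/substrate mixtures, and ADP (130 uM final) was added. Plates sat at room temperature for 45 min prior to Kinase-Glo Plus detection by luminescence.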
CHX counter = counter-screen for Shiga toxin inhibitors: cycloheximide protein synthesis inhibition. cell reporter, cycloheximide protein synthesis inhibition counterscreen. hit rate 12% among 300,000. max response, %; in the data active = max response mostly above about 13%, no sharp cut-off; inactive = mostly below about 14%; note: read at 38.3 µM for the half of the compounds with a filed dose; 0% is about no effect
LmPK inhibitor = blocks Leishmania mexicana pyruvate kinase activity | Potency, µM (top dose mostly 57.5 µM), for inactives: at the top dose activity change, negative = inhibition, most hits filed as inhibitors | purified LmPK, Kinase-Glo ATP luminescence, 1 h | AID 1721 | Q27686 | hit rate 0.37% among 290,000; note: potency is the fitted concentration of half-maximal effect; % is set by controls: 0 for no effect and ±100 for the full control effect
Target sequence (Q27686 whole entry, looked up): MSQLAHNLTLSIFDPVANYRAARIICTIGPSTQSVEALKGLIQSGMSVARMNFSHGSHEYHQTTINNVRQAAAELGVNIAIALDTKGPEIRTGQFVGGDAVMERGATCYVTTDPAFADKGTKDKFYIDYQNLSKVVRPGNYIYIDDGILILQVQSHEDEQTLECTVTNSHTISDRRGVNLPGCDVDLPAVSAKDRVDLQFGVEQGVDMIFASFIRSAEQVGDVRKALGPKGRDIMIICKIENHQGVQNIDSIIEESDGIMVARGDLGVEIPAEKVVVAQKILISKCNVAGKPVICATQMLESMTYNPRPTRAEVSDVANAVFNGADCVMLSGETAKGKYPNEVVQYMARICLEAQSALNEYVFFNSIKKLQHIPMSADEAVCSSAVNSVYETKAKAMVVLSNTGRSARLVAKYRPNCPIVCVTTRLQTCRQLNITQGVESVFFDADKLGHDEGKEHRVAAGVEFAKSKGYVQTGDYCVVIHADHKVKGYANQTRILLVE
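0.1 nM LmPK, 0.5 mM PEP, 0.1 mM ADP; 50 mM imidazole pH 7.2, 7 mM MgCl2, 50 mM KCl; 1 h RT. Kinase-Glo luminescence readout, normalized to no-enzyme (full inhibition) and uninhibited wells.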
Giardia FBPA inh = blocks Giardia fructose-bisphosphate aldolase activity | A8B2U2 | purified Giardia FBPA | Potency, µM (doses to about 59.6 µM), without a hit: at the top dose activity, negative = inhibition, actives largely listed as inhibitors | hit rate 0.71% among 290,000 | AID 2451; note: potency is the fitted concentration of half-maximal effect; % is set by controls: 0 for no effect and ±100 for the full control effect; nearly all actives have a fitted effect of over 55% in size
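Giardia FBPA (40 nM reagent) was preincubated 10 min at RT with compound (up to 57.5 uM final), then substrate plus GAPDH/TPI/NAD/arsenate coupling system with diaphorase/resazurin was added; resorufin fluorescence (525/598 nm) was read after 20 min.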
Shiga inhibitor = blocks Shiga toxin action in Vero cells | Vero cells, Shiga toxin protein synthesis inhibition reporter | inhibition, % at 38.7 µM | hit rate 9.2% among 290,000 | AID 2315; in the data active = inhibition mostly above about 28%, no sharp cut-off; inactive = mostly below about 43%; note: 0% is about no effect
RE007 growth inh = less growth of the S. pombe RE007 Vpr strain | S. pombe RE007 Vpr strain, BacTiter-Glo ATP luminescence, 24 h | AID 651644 | hit rate 0.21% among 360,000 | Potency, µM (series often up to 92.2 µM), without a hit: top-dose activity change, negative = less growth, most hits filed as inhibitors; active = well fitted falling curve with a large enough effect; inconclusive = small, poorly fitted or top-dose-only effect; inactive = no such curve, though single readings can be large or run the other way; note: potency is the fitted concentration of half-maximal effect; % is set by controls: 0 for no effect and ±100 for the full control effect; nearly all actives have a fitted effect of over 50% in size
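Fission yeast RE007 carrying one integrated HIV-1 vpr copy, seeded at OD 0.01 in PMG+AL medium with 23 nL pinned compound. Grown 24 h at 30 degrees; viability read by BacTiter-Glo luminescence after 5 min.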
The depositor's hits bear a star; ? = inconclusive; . = no result shown; + = active, no number; ! = a repeat was not active; [ ] = dose if it differs, or a comment. The entries come from a sample that favours hits as a whole. Unless noted, calls come from the whole dose curve; as a rule, active = well fitted curve in the direction sought with a large enough effect; inconclusive = small, poorly fitted or top-dose-only effect, or another doubt; inactive = no such curve, though single readings can be large; an effect the other way counts as inactive or inconclusive.

SMILES | Tb PYK inh | CHX counter | LmPK inhibitor | Giardia FBPA inh | Shiga inhibitor | RE007 growth inh
COc1ccc(C(=O)CC(=O)C(=O)Nc2ccccc2)cc1 | 17% | 22 | -1% | -5% | 36 | 2%
CCOc1ccccc1CNC(=O)C1CCN(C(=O)N2CC(CC)Oc3ccc(C)cc32)CC1 (centres undefined) | 1% | . | . | . | . | .
COc1ccc(C)cc1NC(=O)Nc1ccncc1 | 5% | 2 | -6% | . | -12 | -17%
CCCOc1ccc(-c2nnc(N)s2)cc1 | -7% | 40* | -23% | 13% | 105* | -18%
COCCNC(=S)N/N=C/c1ccccc1C(=O)O | -4% | -2 | -1% | ? | -14 | 10%
Cc1cc(C)c2sc(N3CCN(C(=O)c4ccc(N(C)C)cc4)CC3)nc2c1 | 4% | . | . | . | . | .
CN(Cc1cccnc1)C(=O)c1cc(COc2ccc3c(c2)CCCC3)on1 | -3% | 70* | 0% | -4% | 82* | -15%
Nc1nonc1-n1nnc(C(=O)N/N=C/c2ccccc2F)c1-c1cccs1 | -2% | -7 | -2% | -7% | 2 | -7%
Nc1ccc(C(=O)NCCCSc2ccccc2)cc1[N+](=O)[O-] | -5% | 2 | -2% | 1% | -9 | 5%
COC(=O)C1=C(C)NC(=O)/C1=C\c1cc(C)n(-c2ccc(F)cc2)c1C | 1% | -3 | -1% | ? | -10 | -17%
C[n+]1cccc(O)c1SCc1ccccc1 | -7% | . | . | . | . | -20%
CC(=O)c1cccc(NC(=O)CSc2ccc(-c3ccc4c(c3)OCO4)nn2)c1 | -5% | 8 | -3% | 1% | 3 | -23%
O=C(CNC(=O)c1ccc(F)cc1)c1ccc(Cl)cc1 | 6% | 46* | -7% | -5% | 69* | 36%
O=C(O)COc1ccccc1C(Nc1ccccn1)c1cc(Cl)c2cccnc2c1O (centres undefined) | 52% | -2 | 13% | ? | -3 | -3%
CCOc1cc(CNc2ccc3[nH]c(=O)[nH]c3c2)ccc1OCC(=O)NC(C)(C)C | -10% | -2 | 2% | ? | -3 | 16%
CC(=O)c1cccc(OCc2cc(C(=O)N(C)Cc3cnccn3)no2)c1 | -2% | 51* | 2% | -7% | 88* | 1%
CCCCN(C(=O)c1cccc(-n2cnnn2)c1)c1c(N)n(CCCC)c(=O)[nH]c1=O | -11% | . | . | . | . | 4%
COc1ccc(Cl)cc1NC(=O)C1CCCO1 (centres undefined) | 4% | -9 | -2% | -9% | -15 | 5%
CN1c2ccccc2-c2ccccc2S1(=O)=O | 5% | . | . | . | . | 4%
COCCCNC(=S)N/N=C/c1ccccc1O | -8% | 44* | -3% | 13% | 52* | -10%
O=C(CCl)Oc1ccc2occ(C(=O)c3cccs3)c2c1 | 4% | 39* | -16% | 1% | 50 | -21%
O=C(O)CC1OCC=C2CN3CCC45c6ccccc6NC4C1C2CC35 (centres undefined) | 6% | -1 | -4% | -10% | -15 | 1%
S=c1[nH]nc(-c2ccccc2)n1C1C=CCCC1 (centres undefined) | 8.9µM* | -3 | 2.5µM* | -8% | 19 | 5%
COc1ccc(C(=O)N2CCC[C@@]3(CCN(c4cccc(-c5ccccc5)c4)C3)C2)cc1 | -11% | . | . | -11% | . | .
O=C(Nc1nnc(-c2ccco2)s1)C1CCN(S(=O)(=O)c2ccc(Cl)cc2)CC1 | -5% | -3 | 4% | 5% | -11 | -4%
SMILES | Tb PYK inh | CHX counter | LmPK inhibitor | Giardia FBPA inh | Shiga inhibitor | RE007 growth inh
c1ccc(-c2nnsc2Sc2ccccn2)cc1 | -1% | 32* | 12% | 2% | 56* | -8%
COc1ccc(OCC(=O)Nc2nc3c(s2)CCCC3)cc1 | 1% | 36* | 1% | . | 68* | ?
CN(C)CCNc1oc(/C=C/c2ccccc2)nc1C#N | 1% | 23* | 0% | 2% | 22 | -5%
Cc1noc(C)c1-c1cc(NC2CCNCC2)ncn1 | . | . | . | -3% | . | .
CC(=O)c1cccc(-c2ccnc3c2CC(C(=O)Nc2cccc(NS(C)(=O)=O)c2)O3)c1 (centres undefined) | -2% | . | . | . | . | 4%
CN1c2ccccc2C(=O)C(=C2SCCCS2)S1(=O)=O | -5% | 25* | 0% | -13% | 32 | -12%
O=C(c1ccccc1)N1CCN(c2ncnc3c(-c4ccccc4)nsc23)CC1 | -4% | -1 | 6% | 0% | -17 | 10%
CCc1ccc(CN(C)C(=O)c2cc(COc3cccc(C(F)(F)F)c3)on2)nc1 | -1% | 14 | 2% | 3% | 39 | -7%
COc1ccc(/C=C/C(=O)c2c(O)cc(C)oc2=O)c(OC)c1 | 2% | 24* | 14µM* | -5% | 8 | 0%
Cc1coc2c1C(=O)C(=O)c1c-2ccc2c1CCCC2(C)C | 2% | 24* | 1% | 18µM*! | 39* | -9%
O=[N+]([O-])c1ccc(/C=N/Nc2ccnc3cc(Cl)ccc23)o1 | -24% | 27 | -7% | . | 169* | -10%
CCCCN1C(=O)C(=O)N(CC(=O)NC2CCCc3ccccc32)C1=O (centres undefined) | 4% | 7 | 0% | 1% | 26 | -18%
Cc1ccsc1-c1n[nH]c(=S)n1C1CCCCC1 | 3.2µM* | -2 | 8.9µM* | -7% | 12 | 2%
O=S1(=O)CCN(CCCCc2ccccc2)CC1 | -1% | . | . | . | . | 0%
C=CCOc1ccc(CNn2c(C)n[nH]c2=S)cc1OC | ? | 28* | 3% | 9% | 55* | 14%
COc1ccccc1N1CCN(C(=S)Nc2cccc(C)c2)CC1 | -6% | 33* | 2% | -3% | 52 | 5%
Cc1cccc(NC(=O)N2CCN(Cc3ccccc3)CC2)c1 | 3% | 21* | -3% | 10% | + | -3%
Cc1[nH]n(-c2nc(-c3ccccc3)cc(=O)[nH]2)c(=O)c1CCO | -12% | -5 | -10% | ? | -12 | 4%
CCn1c(C(=O)N2CCCC(C(=O)NCCCOC)C2)cc2sccc21 (centres undefined) | -1% | . | . | . | . | .
Cc1ccc(C)c(N2CCN(C(=O)CCc3nc(-c4ccccc4Cl)no3)CC2)c1 | -1% | . | . | . | . | 6%
S=C(Nc1ccc2nccnc2c1)N1CCOCC1 | -3% | 37* | 1% | 14µM* | 48* | 14%
COc1cccc(CN=C2Nc3ccccc3CS2)c1 | 0% | 54* | -9% | -2% | 77* | 3%
COc1ccc2sc(NC(=O)CC(C)C)nc2c1 | -9% | 39* | 0% | 0% | 94* | ?
C/C(=N/Nc1ccccc1[N+](=O)[O-])c1ccc(C)c([N+](=O)[O-])c1 | -8% | 16* | 5% | -8% | -6 | -3%
O=C(NCc1ccc(F)cc1)c1cccc(N2CCCS2(=O)=O)c1 | 1% | . | . | . | . | .
O=C(Nc1nccs1)c1ccc(N2C(=O)[C@@H]3[C@H](C2=O)[C@H]2C=C[C@@H]3C2)cc1 | -1% | 26* | 1% | -1% | 54* | 7%
Cc1ccc(NC(=S)NNC(=O)Nc2ccccc2)cc1 | -1% | 54* | -4% | -2% | 109* | 8%
COc1cccc(N2CC(O)=C(c3nc4ccccc4s3)C2=N)c1 | 4% | 33* | -6% | -6% | 54* | -10%

From PubChem
